Compound activity deposited in PubChem by several laboratories.
Shown are actives, neighbours in structure and some others; about 3.3% of the full set was active somewhere.
MITF TRPM1 HTS = activators of MITF-driven TRPM1 promoter activity in SK-MEL-5 cells; activation, % at 12.5 µM; 0.75% of 300,000 active; SK-MEL-5 TRPM1-promoter luciferase, 24 h; % of positive control, neutral wells = 0;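 active = mean activation of at least 80% with every replicate also reaching 80%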;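 note: 0% = neutral control wells and 100% = parthenolide positive control wells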
GAA850 FXN act = activators of GAA850 frataxin (FXN) promoter; AID 540364; 0.56% of 360,000 active; activation, % at 6 µM; HEK293 lucGAA850 FXN promoter luciferase reporter, 24 h; percent of 10 µM SAHA response;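 active = activation above the average of all compounds screened plus 3 SD, cutoff fixed separately per campaign, cut at about 7.5% in these data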;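 note: 0% = DMSO wells and 100% = 10 µM SAHA wells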
Wnt bcat act = Wnt/beta-catenin pathway activation; Wnt/beta-catenin reporter cell assay, activator, plate reader; 1.2% of 300,000 active; activation, % at 9.35 µM; in the data active = activation above about 30%, passing the limit was not always enough;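 note: 0% = neutral control wells and 100% = positive control wells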
esBAF inh = inhibitors of esBAF chromatin remodeling in mouse ES cells; Bmi1-luciferase knock-in reporter, 24 h; 100% = twice the neutral-well signal; reporter increase, % at 12.5 µM; 2% of 350,000 active; AID 602393; in the data active = activation above about 40%;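 note: 0% = median of the plate's neutral control wells and 100% = double that signal; a rise in the Bmi1 reporter signal indicates esBAF inhibition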
Statin myotox sup = suppression of simvastatin myotoxicity; 0.78% of 330,000 active; rescue of ATP level, % at 7.49 µM; C2C12 myotubes + simvastatin, ATP luminescence, 48 h; scaled: DMSO 0, geranylgeraniol control 100;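 active = mean ATP rescue above about 67%, or every replicate alone reaching that limit, limit read from the data, passing the limit was not always enough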;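 note: myotubes were challenged with 10 µM simvastatin during compound exposure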
Active calls of the source: *; ? = inconclusive; . = no result shown.

SMILES	MITF TRPM1 HTS	GAA850 FXN act	Wnt bcat act	esBAF inh	Statin myotox sup
N/C(=N\NC(=O)Nc1ccccc1)c1ccccn1	.	2	36*	.	.
CCNC(=O)[C@H]1[C@H](CO)[C@H]2Cn3c(ccc(-c4ccc(OC)cc4)c3=O)[C@@H]1N2CC	.	.	.	-7	-21
COc1ccc(CN(C)C[C@H]2OCCCC[C@H](C)Oc3ccc(NC(=O)Nc4cccc5ccccc45)cc3C(=O)N([C@H](C)CO)C[C@H]2C)cc1	.	.	.	-8	.
COc1ccc(-c2cnc3c(c2)C(=O)N([C@@H](C)CO)C[C@H](C)[C@@H](CN(C)Cc2cccnc2)O3)cc1	.	.	.	-1	5
Cc1sc(NC(=O)c2ccco2)nc1-c1ccccc1	96*	5	.	.	.
CO[C@H]1CN(C)C(=O)c2cc(NS(=O)(=O)CC(F)(F)F)ccc2OC[C@H](C)N(Cc2cccnc2)C[C@H]1C	.	.	.	-5	-1
CO[C@H]1CN(C)C(=O)c2cc(NC(=O)C3CC3)ccc2OC[C@H](C)N(C(=O)NC(C)C)C[C@@H]1C	.	.	.	-2	-4
C/C=C/c1cnc2c(c1)C(=O)N([C@@H](C)CO)C[C@@H](C)[C@@H](CN(C)C(=O)C1CC1)O2	.	.	.	0	2
COc1ccc(C=C(C#N)c2ccc(OC)cc2)cc1	43	0	13	55*	10
COc1ccc2[nH]c(-c3ccccc3)cc2c1	106*	3	46*	?	2
COc1ccc(CN(C)C[C@@H]2Oc3ccc(NC(=O)CCC(F)(F)F)cc3CC(=O)N([C@H](C)CO)C[C@H]2C)cc1	.	.	.	-1	102*
O=C(c1ccc(Cl)cc1)N1CCn2c1nc1ccccc12	62	3	2	49*	7
CCNC(=O)c1ccc(CSc2ccc(Cl)cc2)cc1	21	1	18	23	-5
CNC[C@@H]1OCCCC[C@H](C)Oc2ccc(NC(=O)Nc3ccc4c(c3)OCO4)cc2C(=O)N([C@@H](C)CO)C[C@@H]1C	.	.	.	3	-21
Cc1csc(Nc2ccc(Cl)cc2)n1	78	4	11	76*	-25
CC1=NN(C(N)=S)C(=O)C1N=Nc1ccc(O)cc1 (configuration not stated)	3	1	3	23	-7
COc1ccc2c(c1)CC/C(=C\c1ccc(C)o1)C2=O	87*	3	16	40	2
CCOC(=O)Cc1csc(NC(=O)c2ccc(Br)cc2)n1	1	0	1	9	-6
CCC(=O)Nc1ccc2c(c1)C(=O)N(C)[C@@H]1CC[C@@H](CC(=O)N3CCc4ccccc4C3)O[C@H]1CO2	.	.	.	-1	1
N#Cc1ccccc1OCC(=O)Nc1ccc2c(c1)OCCO2	79	2	-1	66*	1
Cc1cccc(NC(=O)c2ccccc2C(=O)O)c1	2	1	0	-1	137*
CN(C)S(=O)(=O)c1ccc(C(=O)NCCSc2ccccc2)cc1	41	0	.	53*	-35
COCC#Cc1cnc2c(c1)C(=O)N([C@@H](C)CO)C[C@H](C)[C@H](CN(C)C(=O)Nc1ccccc1OC)O2	.	.	.	-3	.
COc1ccc(NC(=O)CN(C)S(=O)(=O)c2cccs2)cc1	12	2	-3	49*	3
CNc1nc(-c2ccc(Cl)cc2)cs1	?	3	.	52*	4
SMILES	MITF TRPM1 HTS	GAA850 FXN act	Wnt bcat act	esBAF inh	Statin myotox sup
COc1ccc(CN(C)C[C@@H]2OCCCC[C@@H](C)Oc3ccc(NC(=O)c4ccccc4)cc3C(=O)N([C@@H](C)CO)C[C@H]2C)cc1	.	.	.	1	.
O=C(Nc1ccc2c(c1)OCO2)c1c(Cl)nc2sccn12	94*	6	.	49*	-4
CCCCn1c(SCC(=O)Nc2cc(C)[nH]n2)nc2ccsc2c1=O	-6	-1	-3	-8	16
COc1ccc(-c2cc(=O)c3c(O)cc(O)cc3o2)cc1	112*	0	64*	25	-2
O=C(Nc1ccc2c(c1)OCCO2)c1c(F)cccc1F	102*	2	21	-11	-55
O=C(NC1Cc2ccccc2C1)[C@@H]1[C@@H](CO)[C@@H]2Cn3c(cccc3=O)[C@@H]2N1C(=O)c1ccccn1	.	.	.	-2	-7
Cc1ccc(SCC(=O)Nc2ccc(N3CCN(C)CC3)c(F)c2)cc1	.	-3	40*	30	-1
COc1ccc(CN(C)C[C@@H]2Oc3ccc(NC(=O)Cc4cn(C)c5ccccc45)cc3C(=O)N([C@@H](C)CO)C[C@@H]2C)cc1	.	.	.	6	14
CC=Cc1ccc2n(c1=O)C[C@@H]1[C@@H](CO)[C@H](C(=O)N[C@H](C)c3ccccc3)[C@H]2N1CC1CC1 (mixture of isomers)	.	.	.	-5	-7
C/C=C/c1ccc(OCC(=O)Nc2cc(Cl)ccc2-n2cncn2)c(OC)c1	4	2	-2	.	-23
O=C(NC1CCCCC1)c1ccc(-c2cn[nH]c2)c2ccoc12	.	6	3	53*	-9
CCCC(=O)Nc1ccc2c(c1)C(=O)N(C)C[C@H](OC)[C@@H](C)CN(C(=O)CC)[C@@H](C)CO2	.	.	.	1	-5
COc1c(O)cnn(-c2ccccc2)c1=O	.	1	1	.	.
C[C@H]1CN([C@@H](C)CO)C(=O)Cc2cc(NC(=O)Nc3ccccc3)ccc2O[C@H]1CN(C)Cc1ccc(Cl)c(Cl)c1	.	.	.	1	-84
Cc1nnc(SCc2nc3ccccc3s2)n1-c1ccccc1	10	7	?	72*	-1
Cc1cc(OCC#N)nc(N)n1	2	0	-2	2	1
O=C(NCCCSc1ccccc1)c1cccnc1	1	-1	1	-5	7
COc1cc(NC(=O)c2ccc3c(c2)OCO3)ccc1NC(=O)C(C)C	.	2	1	52*	.
C[C@@H]1CN([C@@H](C)CO)C(=O)c2cc(-c3ccccc3F)cnc2O[C@@H]1CN(C)C(=O)NC1CCCC1	.	.	.	0	-21
C/C=C/c1cnc2c(c1)C(=O)N([C@H](C)CO)C[C@@H](C)[C@@H](CN(C)C(=O)Nc1c(C)noc1C)O2	.	.	.	2	-2
COCC(=O)N(C)C[C@@H]1Oc2cc(C#Cc3ccccc3)ccc2S(=O)(=O)N([C@@H](C)CO)C[C@H]1C	.	.	.	-1	20
O=C(NCCc1c[nH]c2ccccc12)c1ccc(-n2cnnn2)cc1	.	1	0	0	-34
Cc1noc(C)c1NC(=O)Nc1ccc2c(c1)CC(=O)N([C@H](C)CO)C[C@H](C)[C@@H](CN(C)Cc1ccc(C(F)(F)F)cc1)O2	.	.	.	-1	?
COC(=O)/C(C(C)=O)=C(\C=C\N(C)C)N(C)C	0	-1	0	-7	5
Cc1ccc(NC(=O)O/N=C/c2ccc(N(C)C)cc2)cc1	53	3	11	56*	-2
COC(=O)C1CCN(C(=O)c2oc3c(Cl)cc(C)cc3c2C)CC1	45	7	47*	26	8
O=C(Nc1ncccc1Cl)c1cc2ccccc2o1	51	7	46*	?	14
C[C@@H]1CN([C@H](C)CO)S(=O)(=O)c2ccc(C#CCN(C)C)cc2O[C@H]1CN(C)Cc1ccccc1F	.	.	.	-1	-142
